Screening data from PubChem BioAssay.
MEP2 TOR yeast = alters MEP2-GFP fluorescence in TOR pathway yeast screen; S. cerevisiae MEP2-GFP strain, flow cytometry GFP, 3 h; 100% = DMSO control level; GFP response vs DMSO, % at 10 µM; hit rate 0.51% among 330,000;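 active = GFP response versus DMSO above a set limit, roughly screen mean plus 3 SD, cut at about 180% in these data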;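 also: median GFP fluorescence of the barcode-gated MEP2-GFP cells per well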
RPL19A-GFP yeast = alters RPL19A-GFP fluorescence in TOR pathway yeast screen; AID 2025; hit rate 0.3% among 330,000; percent response vs DMSO, % at 10 µM; S. cerevisiae RPL19A-GFP strain, flow cytometry, 3 h; stronger effect = lower value;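 active = percent response vs DMSO below 50%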;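 also: median channel GFP fluorescence of the barcoded RPL19A-GFP strain; ratio of sample median GFP to plate DMSO average so 100% = DMSO; lower means less RPL19A-GFP as with rapamycin TOR inhibition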
AGP1 TOR yeast = yeast TOR pathway AGP1-GFP modulation. hit rate 0.02% among 320,000. S. cerevisiae AGP1-GFP multiplex flow cytometry, 3 h; GFP as percent of DMSO wells. GFP response vs DMSO, % at 10 µM;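 active = GFP response relative to DMSO above a set limit, near screen average plus 3 SD, cut at about 150% in these data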;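 also: median GFP channel fluorescence of the gated AGP1 strain per well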
CIT2-GFP yeast = modulators of TOR pathway CIT2-GFP in S. cerevisiae; GFP response vs DMSO, % at 10 µM; S. cerevisiae CIT2-GFP strain, flow cytometry, 3 h; 100 means same as DMSO wells; hit rate 0.065% among 320,000;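 active = GFP response relative to DMSO above a set limit, near the screen mean plus 3 SD, cut at about 150% in these data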;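 also: ratio of well median GFP fluorescence to mean of DMSO wells on the plate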
LAP4-GFP MLPCN = alters LAP4-GFP fluorescence in TOR pathway yeast screen. S. cerevisiae LAP4-GFP multiplex, flow cytometry GFP, 3 h; median GFP as percent of DMSO wells. GFP response vs DMSO, % at 10 µM. hit rate 0.34% among 320,000. AID 2023;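 active = GFP response vs DMSO above a set limit, about the screen mean plus 3 SD, cut at about 150% in these data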
VLA-4 inh = inhibition in a human VLA-4 binding assay; P13612; VLA-4 expressing cells, ligand binding flow cytometry; hit rate 0.2% among 330,000; AID 2557; inhibition, % (about 7 µM as worked out from the volumes in the protocol); in the data active = inhibition above about 50%
Target sequence (P13612 whole entry, looked up): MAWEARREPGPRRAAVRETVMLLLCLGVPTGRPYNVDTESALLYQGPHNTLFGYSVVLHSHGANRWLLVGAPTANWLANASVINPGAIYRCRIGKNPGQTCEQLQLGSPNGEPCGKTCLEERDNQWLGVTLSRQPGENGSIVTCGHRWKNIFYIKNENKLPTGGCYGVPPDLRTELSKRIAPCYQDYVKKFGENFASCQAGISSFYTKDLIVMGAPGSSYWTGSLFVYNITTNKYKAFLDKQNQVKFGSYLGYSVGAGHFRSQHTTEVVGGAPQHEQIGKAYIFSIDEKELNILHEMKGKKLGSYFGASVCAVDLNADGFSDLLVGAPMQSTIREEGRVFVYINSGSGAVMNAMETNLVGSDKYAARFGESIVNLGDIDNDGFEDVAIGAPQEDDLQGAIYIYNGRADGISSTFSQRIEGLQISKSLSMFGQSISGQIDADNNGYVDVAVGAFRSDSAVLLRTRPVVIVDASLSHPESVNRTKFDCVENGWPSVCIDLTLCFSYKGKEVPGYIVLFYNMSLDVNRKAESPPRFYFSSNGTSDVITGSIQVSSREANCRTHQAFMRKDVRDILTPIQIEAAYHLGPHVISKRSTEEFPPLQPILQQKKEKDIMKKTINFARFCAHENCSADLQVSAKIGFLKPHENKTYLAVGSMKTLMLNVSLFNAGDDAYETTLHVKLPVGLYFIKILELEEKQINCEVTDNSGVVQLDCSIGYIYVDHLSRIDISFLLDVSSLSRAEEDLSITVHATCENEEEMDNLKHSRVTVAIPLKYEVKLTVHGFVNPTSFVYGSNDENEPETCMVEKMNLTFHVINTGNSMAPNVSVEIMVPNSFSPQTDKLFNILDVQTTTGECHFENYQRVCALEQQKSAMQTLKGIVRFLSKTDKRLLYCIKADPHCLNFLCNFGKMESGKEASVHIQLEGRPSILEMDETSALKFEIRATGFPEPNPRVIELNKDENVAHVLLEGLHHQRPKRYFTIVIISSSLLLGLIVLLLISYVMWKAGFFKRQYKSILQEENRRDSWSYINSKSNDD
VLA-4 allo CP = confirmation of allosteric modulators of human VLA-4 integrin; shares compounds with VLA-4 inh; U937 cells, HUTS-21 LIBS mAb binding, flow cytometry; LDV ligand present at threefold Kd; inhibition, % at 6.7 µM; hit rate 2% among 1,300; AID 2813; in the data active = inhibition above about 40%;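 also: 0% = ligand without compound and 100% = no ligand background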
Numbers without * were called inactive; i = inactive; . = no result shown. Only some compounds are listed: those with a hit (about 1.1% of all), similar ones and a draw of the others.

SMILES	MEP2 TOR yeast	RPL19A-GFP yeast	AGP1 TOR yeast	CIT2-GFP yeast	LAP4-GFP MLPCN	VLA-4 inh	VLA-4 allo CP
CCOC(=O)Cc1csc(NC(=O)Cn2cnc3c2c(=O)n(C)c(=O)n3C)n1	98.1	90.4	93.3	94.3	101.4	-9.8	.
CSc1ccccc1C(=O)OCC(=O)N1CCCC1=O	106.8	99.3	105.4	96.4	104.4	11.4	.
O=C(COC(=O)c1cc([N+](=O)[O-])ccc1N1CCOCC1)Nc1cccc(F)c1	94.6	95.4	90.8	91.6	95.8	-11.6	.
Cc1ccc(S(=O)(=O)N2[C@@H](c3ccc(C(C)C)cc3)C(C(=O)O)=C[C@H]2C(C)(C)C)cc1	97.3	100.4	96.0	89.1	98.7	29.0	8.8
COc1ccc([C@H]2C(C(=O)O)=C[C@@H](C(C)(C)C)N2S(=O)(=O)c2ccccc2)cc1	85.0	86.0	85.8	84.3	82.0	-14.4	-0.8
O=C(NC(=S)NCCN1CCOCC1)c1ccccc1	102.5	108.0	99.7	103.5	87.7	11.1	.
Cc1ccc2nc(-c3ccccc3)cc(C(=O)N3CCN(S(=O)(=O)c4c(C)noc4C)CC3)c2c1	102.2	92.6	89.5	91.6	100.1	6.8	-4.2
CCC(Sc1ccc2nnc(-c3ccc(OC)c(OC)c3)n2n1)C(=O)O (configuration not stated)	114.0	107.7	106.7	94.7	107.0	7.4	0.4
CC(=O)NC(=S)Nc1ccc(NC(=O)c2cccs2)cc1	91.9	98.3	90.8	95.1	86.7	42.5	-11.0
COc1c(C(=O)NNC(=O)c2ccccc2Cl)csc1Br	96.1	96.2	103.7	94.1	107.9	-7.0	.
O=C(O)Cc1ccc(NS(=O)(=O)c2ccccc2Cl)cc1	106.9	103.5	104.8	105.6	108.2	7.0	-0.2
O=C(NCCc1nc2ccccc2[nH]1)/C(=C/c1ccco1)NC(=O)c1ccc(Br)o1	107.7	101.4	99.3	102.4	89.4	40.5	-2.8
CSc1cccc(N2C(=O)C3CCCN3C2=S)c1 (configuration not stated)	109.3	103.5	100.2	101.6	100.3	47.3	-13.4
Cc1cc(C)nc(SCC(=O)NCC2COc3ccccc3O2)n1 (configuration not stated)	102.2	102.0	103.8	94.4	102.0	0.8	.
CC(C)C1CC(CCN)(Cc2ccccc2)CCO1 (configuration not stated)	99.3	100.6	99.7	101.8	94.9	0.0	.
CC1(C)CC(NCCN2CCN(C3=CC(=C(C#N)C#N)CC(C)(C)C3)CC2)=CC(=C(C#N)C#N)C1	95.6	96.3	97.1	101.8	86.3	49.9*	5.1
COc1ccccc1NC(=O)N1CCN(c2ccccn2)CC1	102.3	103.7	102.5	101.4	103.3	52.3*	-3.9
COc1ccc(C(=O)c2c3ccccc3[n+]([O-])n2CCC(N)=O)cc1	99.7	100.9	101.6	101.0	95.9	55.4*	7.3
O=C(COC(=O)c1ccccc1Br)Nc1ccccc1F	111.8	100.1	99.4	83.6	96.8	36.2	8.1
CSc1ncccc1C(=O)OCC(=O)Nc1ccc(S(=O)(=O)N2CCCC2)cc1	92.7	96.2	87.1	92.1	77.3	42.8	7.0
O=C(Nc1ccccc1Cl)Nc1ccccc1Cl	104.3	109.0	98.3	103.3	94.5	15.4	5.4
Cc1c(S(=O)(=O)N2CCC(C)CC2)c(=O)n(C)c(=O)n1C	104.0	96.1	94.0	87.7	104.5	50.4*	2.6
COC(=O)Cc1ccc(NC(=O)c2ccc(C)c(C)c2)cc1	100.3	98.4	94.8	91.1	104.1	60.1*	10.9
O=C(N/N=C/c1c[nH]c2ccccc12)c1ccc(O)c(O)c1	102.9	94.9	88.5	97.7	89.6	20.4	.
COC(=O)[C@]1(Cc2ccccc2)N[C@H](CN(C)S(=O)(=O)c2ccc(C(F)(F)F)cc2)[C@@H]2C(=O)N(Cc3ccccc3)C(=O)[C@@H]21	105.9	106.5	104.8	99.8	98.2	28.6	-10.3
SMILES	MEP2 TOR yeast	RPL19A-GFP yeast	AGP1 TOR yeast	CIT2-GFP yeast	LAP4-GFP MLPCN	VLA-4 inh	VLA-4 allo CP
CN1/C(=C\C(=O)COC(=O)c2ccco2)C(C)(C)c2ccccc21	100.0	99.9	94.4	97.8	86.9	-111.6	.
CCCC(NC(=O)C(C)NC(=O)CO/N=C1\C=C2CCC3C4CCC(C(C)=O)[C@@]4(C)CCC3[C@@]2(C)CC1)C(=O)O (some centres not stated)	104.8	105.9	98.7	91.6	104.8	-0.1	.
O=S(=O)(c1ccc(-c2nnco2)cc1)N1CCCCC1	118.5	106.7	104.2	110.8	110.7	-4.5	.
COc1ccc(/C=N/NC(=O)c2cccc(NC(C)=O)c2)c(C(=O)O)c1OC	108.2	111.1	104.8	106.2	102.3	42.7	0.5
O=C(NCC1(N2CCCCC2)CCCCC1)c1cccc(S(=O)(=O)Nc2ccc(F)cc2)c1	98.9	96.3	99.6	93.9	90.2	16.9	.
COc1ccc(NC(=S)N2CCCC(c3nc4ccc(C)cc4[nH]3)C2)cc1 (configuration not stated)	84.4	87.0	96.8	97.2	105.9	7.4	.
CC(=O)Nc1ccc(N2C(=O)CC(N3CC(C)OC(C)C3)C2=O)cc1 (configuration not stated)	106.9	106.8	104.5	102.2	105.7	5.3	9.0
CCCN(CC(=O)Nc1ccccc1C)C(=O)C1CCCN(C(=O)c2ccc(Cl)cc2)C1 (configuration not stated)	104.1	100.1	105.5	105.8	106.2	50.3*	1.3
CC(OC(=O)CN1C(=O)c2ccccc2C1=O)C(=O)NC1CCCCC1C (configuration not stated)	104.4	106.3	115.5	101.0	111.1	5.5	.
O=C(Nc1ccc(NC(=O)c2ccco2)cc1)c1ccco1	87.1	99.2	91.0	97.5	76.0	0.5	.
COc1cccc(CNS(=O)(=O)c2ccc3c(c2)C(C)(C)C(=O)N3C)c1	105.4	100.9	102.9	110.2	100.9	-13.2	-5.8
CC[C@@H]1C=C(C(=O)O)[C@H](c2ccc(Br)cc2)N1S(=O)(=O)c1ccc(C)cc1	100.9	105.3	104.3	93.8	100.9	29.3	.
O=C(c1cccc(NC2=NC3CS(=O)(=O)CC3S2)c1)N1CCN(c2cccc(Cl)c2)CC1 (configuration not stated)	95.8	95.9	96.4	96.1	99.2	9.8	i
CCSc1nnc2c(n1)OC1(CCCC1)Nc1ccccc1-2	123.1	96.6	98.0	95.9	102.3	55.4*	-0.1
O=C(NCC1CCCO1)c1cc(Br)c(Br)s1 (configuration not stated)	106.1	110.5	99.2	101.3	104.0	2.1	.
COc1ccc(OC)c(/C=N/c2c(-c3ccc(O)c(OC)c3)nc3ccccn23)c1	101.5	101.8	103.4	102.0	104.4	50.6*	5.4
